GLP1R cytotox: cytotoxicity in counter-screen for GLP-1R inverse agonists; HEK293 cAMP-luciferase reporter cells, luminescence, 24 h; Potency, µM (titrated, usually from 38.3 µM), inactives show at the top dose activity change, negative = inhibition, hits mostly inhibitors; 410,000 tested, 0.13% active; AID 624418;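 further: loss of luciferase light is scored as toxicity; on the % scale 0 is the no-effect control and ±100 the full control effect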
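Step one: seed cells (200 cells/uL, DMEM with 10% Nu serum, 1% pen-strep). Step two: 12-hour incubation at 37 deg C. Step three: pin 23 nL compound, incubate 24 hr. Step four: add luciferase reagent, read luminescence 12 min later.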
PTHR1 ag: PTHR1 (human) receptor agonism | 410,000 tested, 0.075% active | Potency, µM (doses to about 115 µM), without a hit: at the top dose activation, most hits filed as activators | HEK293 GP2 PTHR1 cells, GloSensor cAMP luminescence, 1 h | Q03431; further: nearly all actives have a fitted effect of over 55% in size
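HEK-293-derived GP2 cells expressing PTHR1 and a GloSensor cAMP reporter, 3,000/well, plated overnight, given luciferin plus IBMX (each 0.5 mM as added) for 1 h at 37 °C, then compound for 1 h at 37 °C. Luminescence was read after 15 min at room temperature.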
GLP1R inv ag: GLP-1 receptor (human) inverse agonism | P43220 | HEK293 GLP-1R CRE-luciferase, luminescence, 24 h; GLP-1R form is constitutively active | Potency, µM (highest dose often 38.3 µM), for the others: at the highest dose activity change, negative = inhibition, usual class: inhibitors | 410,000 tested, 1.6% active | AID 624417; further: on the % scale 0 is the no-effect control and ±100 the full control effect; nearly all actives have a fitted effect of over 55% in size
Target sequence (P43220 whole entry, looked up): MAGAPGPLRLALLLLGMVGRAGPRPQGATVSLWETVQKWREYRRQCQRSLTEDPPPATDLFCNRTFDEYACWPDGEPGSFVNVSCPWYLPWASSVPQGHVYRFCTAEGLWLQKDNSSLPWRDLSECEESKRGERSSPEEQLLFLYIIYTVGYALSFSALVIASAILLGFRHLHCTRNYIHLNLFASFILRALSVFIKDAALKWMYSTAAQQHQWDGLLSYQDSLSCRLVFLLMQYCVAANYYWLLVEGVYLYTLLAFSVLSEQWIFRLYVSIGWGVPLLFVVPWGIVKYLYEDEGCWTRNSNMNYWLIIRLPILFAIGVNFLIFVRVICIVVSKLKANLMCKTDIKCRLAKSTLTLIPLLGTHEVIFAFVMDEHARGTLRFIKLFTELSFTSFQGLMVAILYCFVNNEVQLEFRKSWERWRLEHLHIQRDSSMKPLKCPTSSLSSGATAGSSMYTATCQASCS
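Seeding at 200 cells/uL, 12 h culture, 24 hr compound treatment, then luciferase reagent and a luminescence read; cells are HEK293 stably expressing a constitutively active GLP-1R plus cAMP-responsive luciferase.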
GLP1R ag: agonists of human GLP-1 receptor. Potency, µM (series often up to 45.6 µM), inactives show at the top dose activation, hits mostly activators. AID 624172. P43220. HEK293 GLP-1R CRE-luciferase, luminescence, 4-6 h; cells express a hypersensitive GLP-1R form. 380,000 tested, 0.007% active; further: % of control where 0% means no effect
The depositor's hits bear a star; i = inactive; ? = inconclusive; nt = no result given; ! = a repeat was not active; [ ] = dose if it differs, or a comment. An excerpt weighted towards active compounds, which were near 1.7% of everything screened. The call rests on the fitted dose curve; in most records, active means well fitted curve in the direction sought with a large enough effect; inconclusive means small, poorly fitted or top-dose-only effect, or another doubt; inactive means no such curve, though single readings can be large; an effect the other way counts as inactive or inconclusive. Potency means the concentration at half of the fitted maximal effect.

SMILES | GLP1R cytotox | PTHR1 ag | GLP1R inv ag | GLP1R ag
COc1ccc([C@@H]2[C@@H]3C(=O)N(C(C)(C)C)C(=O)[C@@H]3[C@]3(Cc4ccc(Cl)cc4)C(=O)N(c4ccc(OC)cc4)C(=O)N23)cc1 | -3% | i | -10% | 1%
Clc1ccc(OC2CCN(Cc3nc(CC4CC4)no3)CC2)cc1 | 0% | -23% | 2µM* | 0%
CCN(CC)Cc1cc(Nc2ccnc3cc(Cl)ccc23)ccc1O | ? | -15% | 11µM*! | 0%
CN(CC(=O)NCc1ccccc1)CC(=O)Nc1ccc(Cl)c(C(F)(F)F)c1 | -2% | -27% | ? | 4%
COc1ccccc1COC(=O)C(NC(=O)c1ccc(C)cc1)C(C)C (configuration not stated) | 1% | i | ? | 12%
CCC1CN(C(=O)Nc2cccc3c2CCCC3)c2ccccc2O1 (configuration not stated) | 1% | -24% | ? | nt
CN(c1ccccc1)S(=O)(=O)c1ccc(NC(=O)c2ccccc2)cc1 | 0% | -49% | 10µM* | 1%
O=C(Oc1cccc2cccnc12)c1cccc(N2C(=O)C3C4CCC(C4)C3C2=O)c1 (configuration not stated) | 2.5µM* | 5% | 2.8µM* | 1%
COc1ccc(-n2c(-c3ccco3)nc3c(cnn3-c3ccc(C)cc3)c2=O)cc1 | -6% | -35% | 2% | 11%
NNC(=O)CNC(c1ccccc1)c1cc(Br)ccc1NC(=O)c1cccc(Cl)c1 (configuration not stated) | -4% | i | ? | -6%
Cc1ccccc1C(=O)Nc1nnc(S(=O)(=O)N2c3ccccc3CC2C)s1 (configuration not stated) | -3% | -85% | 11µM* | nt
CC(OC(=O)c1oc2ccccc2c1COc1ccccc1)C(=O)NC(N)=O (configuration not stated) | 0% | 25% | -21% | 22%
Cc1ccc(C)c(S(=O)(=O)NCc2ccc(C(=O)N3CCC(Cc4ccccc4)CC3)cc2)c1 | -28% | i | 10µM* | 4%
O=C(Cc1ccc(Cl)cc1)Nc1ccc(-c2nnc(-c3ccco3)o2)cc1 | ? | i | 10µM* | -11%
NCCCNCCCCNC(=O)C(O)NC(=O)CCCCCCN=C(N)N (configuration not stated) | nt | nt | nt | -1%
Cc1ccc(OCCCC(=O)Nc2ccc(Cl)c(S(=O)(=O)N3CCOCC3)c2)cc1 | -2% | -46% | 11µM* | -4%
CN(C)C1(CNC(=O)C2CCN(S(=O)(=O)c3cc(Cl)ccc3Cl)CC2)CCCCC1 | ? | -5% | 10µM* | 7%
CC12CCC(=O)N1C(C(=O)Nc1nc3ccc(Cl)cc3s1)CS2 (configuration not stated) | -3% | -60% | 2.8µM* | 16%
O=C(CN1C(=O)c2ccccc2S1(=O)=O)c1ccc(F)cc1 | -9% | -40% | 2.2µM* | -7%
O=C(NC1CC(=O)N(c2ccc(Cl)cc2)C1)c1cccs1 (configuration not stated) | -1% | i | -6% | nt
O=C(NCc1ccccc1)c1ccc(C2SCC(=O)N2Cc2ccccc2)cc1 (configuration not stated) | -7% | -20%[57.5 µM] | 10µM* | -1%
O=C(C1CN(C(=O)c2cc3cc(Cl)ccc3o2)c2ccccc2O1)N1CCCCC1 (configuration not stated) | -31% | -42% | 11µM* | -25%
COc1ccc(NC(=O)c2cccc(N3C(=O)c4ccc(C(=O)Nc5ccc(OC)c(O)c5)cc4C3=O)c2)cc1O | -9% | -16% | -23% | -3%
Cc1ccc(-c2cc(C(=O)Nc3nccs3)c3ccccc3n2)o1 | 28% | -13% | 10µM* | -20%
O=C(CSc1nnc(Nc2ccccc2F)s1)Nc1cccc(S(=O)(=O)N2CCCCC2)c1 | -5% | -32% | 10µM* | 7%
Cc1ccc(SCC(=O)Nc2ccccc2N2CCOCC2)cc1 | 3% | i | 7.9µM* | 11%
Cc1ccc(-n2cc(-c3ccccc3)c3c(N4CCCCC4)ncnc32)cc1 | -4% | ? | -1% | nt
O=C(NCCc1ccccc1)C1CCN(Cc2cc3ccccc3n2Cc2ccccc2)CC1 | -17% | i | ? | nt
Cc1nc(Nc2nc(CSc3nc4ccccc4[nH]3)cc(=O)[nH]2)nc2ccccc12 | ? | i | 1.1µM* | -4%

Source: PubChem BioAssay (National Center for Advancing Translational Sciences (NCATS))
